SMILES strings stand for the structures. Screen size: about 350,000 compounds; about 7,000 (2%) were called active. Only a selection was taken, and actives are over-represented in it overall. Unmarked numbers belong to inactive results. No stated cut-off is given here; in the data, active means activation above about 40%; inconclusive means no clear call, values can overlap the other calls; inactive means below that.

The nature of the test: raisers of Bmi1 knock-in reporter signal – mouse ES cells, Bmi1 luciferase knock-in, single point, esBAF inhibitor project, primary screen (AID 602393).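 Further: 0% = median of the plate's neutral control wells and 100% = double that signal; a rise in the Bmi1 reporter signal indicates esBAF inhibition.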 Particulars: 24 h, at 12.5 µM, active compounds read high, 100% = twice the neutral-well signal.
Take `CCCNC(=O)[C@@H]1[C@@H](CO)[C@@H]2Cn3c(cccc3=O)[C@H]1N2C(=O)C1CCC1`: the reporter increase is 3.3%. For the compound `CC(=O)Nc1cccc(-c2csc(Nc3cccc(C)n3)n2)c1`, the reporter increase was 51.5% (active). As to `CC(=O)N(C)C[C@@H]1Oc2cc(-c3cccnc3)ccc2S(=O)(=O)N([C@H](C)CO)C[C@H]1C`, the reporter increase was 2.38%. As for `C[C@H](CO)N1C[C@H](C)[C@@H](CN(C)Cc2ccccn2)Oc2ncc(C3=CCCC3)cc2C1=O`, the reporter increase is -4.21%. With `O=C(C[C@H]1CC[C@H](NC(=O)c2ccncc2)[C@H](CO)O1)Nc1ccccc1`, the reporter increase is 6.5%. On to `CCCCCOc1ccc(/C=C/C(=O)NCCc2nc3ccccc3[nH]2)cc1OC`, for which the reporter increase was 1.93%. For `CCCC(=O)Nc1ccc2c(c1)C(=O)N(C)[C@@H]1CC[C@H](CC(=O)Nc3cn(C)nc3C)O[C@H]1CO2` the value was -3.47%; for `CNC(=O)c1sc(NCc2ccccc2OC)nc1C`, 10%; for `O=c1c2ccccc2nnn1CSc1nnnn1-c1ccccc1`, 57.4% (active).

Take `CN1c2ccc(Br)cc2[C@H]2[C@H](CCN2S(=O)(=O)c2ccccc2)[C@@H]1CO`: the reporter increase is 1.11%. For `COc1ccc(NC(=O)Nc2ccc3c(c2)C(=O)N([C@@H](C)CO)C[C@@H](C)[C@@H](CN(C)C(=O)Nc2ccc(F)cc2)OCCCC[C@@H](C)O3)cc1` the value was 4.33%.

In the case of `C[C@@H]1CN([C@H](C)CO)C(=O)c2ccccc2-c2ccccc2CO[C@H]1CN(C)C(=O)CCC(F)(F)F`, the reporter increase is -0.31%.

Regarding `CCC(=O)Nc1ccc2c(c1)OC[C@@H](C)N(Cc1ccccn1)C[C@H](C)[C@@H](OC)CN(C)C2=O`, the reporter increase is -3.64%.

Take `C[C@@H]1CN([C@H](C)CO)S(=O)(=O)c2ccc(-c3cncnc3)cc2O[C@@H]1CN(C)Cc1ccccn1`: the reporter increase was -3.4%.

Turning to `C[C@H]1CN([C@@H](C)CO)C(=O)c2cc(NC(=O)Cn3cnnn3)ccc2O[C@H]1CN(C)C(=O)NC1CCCCC1`, the reporter increase is -0.29%. The figure for `O=C(CSc1nc2ccccc2o1)N/N=C/c1ccccc1C(=O)O` is 28.5%; for `CCCN1C[C@H](C)[C@@H](OC)CN(C)C(=O)c2ccc(NC(=O)C3CCOCC3)cc2OC[C@H]1C` it is -2.07%; for `c1ccc2cc3[nH]c(CN4CCCCC4)nc3cc2c1` it is 43.8% (active). The figure for `CO[C@H]1CN(C)C(=O)c2cc(NC(=O)c3cc(C)on3)ccc2OC[C@@H](C)N(C(C)=O)C[C@H]1C` is -1.52%; for `CCc1ccc(C(=O)COC(=O)c2ccco2)cc1` it is 13.9%.

Regarding `CC(=O)Nc1ccc2c(c1)C(=O)N(C)[C@H]1CC[C@@H](CC(=O)NCC3CC3)O[C@H]1CO2`, the reporter increase is 9.13%. For `CO[C@@H]1CN(C)C(=O)c2cc(NC(=O)Nc3ccc(F)cc3)ccc2OC[C@@H](C)NC[C@@H]1C` the value was -1.25%; for `c1ccc(CCN2CN=C(Nc3nc4ccccc4o3)NC2)cc1`, 45.9% (active); for `C=CCSc1nnc(N2C(=O)C(O)=C(C(=O)c3ccco3)C2c2ccc(F)cc2)s1` (centres undefined), 10.6%. The figure for `COc1ccc(NC(=O)Nc2ccc3c(c2)[C@@H]2C[C@H](CC(=O)N[C@@H](C)c4ccccc4)O[C@@H](CO)[C@@H]2O3)cc1` is -1.34%; for `CC(=O)Nc1ccc2c(c1)C(=O)N(C)[C@@H]1CC[C@H](CC(=O)NCc3ccccc3)O[C@H]1CO2` it is -6.55%. On to `Cc1ccc(C2=Nc3c(ccc4ccccc34)C(c3ccncc3)=NN2)cc1`, for which the reporter increase is 10%. For `CC(=O)c1cc(C#N)c(SCC(=O)Nc2nccs2)nc1C` the value was 64.7% (active); for `O=C(O)C[C@H]1C[C@@H]2c3cc(NC(=O)Nc4ccc(C(F)(F)F)cc4)ccc3O[C@@H]2[C@@H](CO)O1`, 2.29%. For `O=C(NCc1ccccn1)c1cc(-c2ccccc2Cl)on1`, the reporter increase is 54.4% (active).

On to `O=C1C(=O)N(c2ccccc2)C(c2ccccc2)C1c1ccccc1` (centres undefined), for which the reporter increase was -0.185%.

Consider `Cc1ccc(NC(=S)Nc2ccc(F)cc2)cc1`, for which the reporter increase is 9.65%. On to `C[C@@H]1CCCCO[C@@H](CN(C)S(=O)(=O)c2cn(C)cn2)[C@@H](C)CN([C@H](C)CO)C(=O)c2cc(NC(=O)c3ccncc3)ccc2O1`, for which the reporter increase was 2.55%. As to `S=C1NC(c2ccccc2)=NCN1c1ccc(Br)cc1`, the reporter increase is 30.7%. With `COc1ccc(CNC(=O)COc2ccccc2C(=O)c2cnn(-c3ccccc3)c2)cc1OC`, the reporter increase was 75.1% (active). In the case of `COc1cccc(/C=N\Nc2nncc(-c3ccccc3)n2)c1`, the reporter increase is 4.67%.

Regarding `CNS(=O)(=O)c1ccc(NC(=O)Nc2ccc3c(c2)OCO3)cc1`, the reporter increase is 52.5% (active).

For `CCOc1c2ccc(C(=O)NCc3ccc4c(c3)OCO4)cc2nn1C`, the reporter increase is -7.4%. On to `C[C@H](CO)N1C[C@H](C)[C@H](CN(C)C(=O)NC2CCCCC2)OCCCC[C@H](C)Oc2ccc(NC(=O)Nc3ccc4c(c3)OCO4)cc2C1=O`, for which the reporter increase is 55.8% (active).

Regarding `CN1CCN(C(=O)C[C@@H]2C[C@H]3c4cc(NC(=O)NC5CCCC5)ccc4O[C@H]3[C@H](CO)O2)CC1`, the reporter increase was 0.154%. The figure for `C[C@@H]1CN([C@H](C)CO)C(=O)Cc2cc(NC(=O)CCCN(C)C)ccc2O[C@H]1CN(C)CC1CCCCC1` is -2.32%; for `Cc1nc(N)sc1-c1ccccc1` it is 0.609%; for `COc1cccc(C(=O)Nc2nc3ccc(S(C)(=O)=O)cc3s2)c1` it is 50.7% (active). With `Cc1cccc(C(=O)Nc2ccc(C(=O)N/N=C/c3cccc(C)n3)cc2)c1`, the reporter increase was 14.2%. On to `Cn1c(CCN2CCCC2)nc2cc(NS(=O)(=O)c3ccccc3)ccc21`, for which the reporter increase is 1.19%. In the case of `N#C[C@H]1[C@@H](c2ccc(C3=CCCCC3)cc2)[C@@H](CO)N1C(=O)Cc1ccncc1`, the reporter increase was 2.63%.

As for `CCCc1cn(CC[C@@H]2CC[C@@H](NC(=O)C3CC3)[C@H](CO)O2)nn1`, the reporter increase was 1.12%. As for `C[C@@H]1CN([C@H](C)CO)S(=O)(=O)c2ccc(C#C[C@@H](C)O)cc2O[C@H]1CN(C)CC1CC1`, the reporter increase was 2.12%.

In the case of `Oc1[nH]c2ccc(Br)cc2c1N=Nc1nn[nH]n1`, the reporter increase is 6.07%.

The record behind these values is PubChem BioAssay AID602393 (Broad Institute, 2012).
